The values that follow come from PubChem BioAssay (NCATS).

Inconclusive results are not listed. Values without a mark were called inactive. The source made the active and inactive calls. Calls come from the whole dose curve; as a rule, active = well fitted cell-killing curve with a large enough effect; inconclusive = small, poorly fitted or top-dose-only effect, or effect the other way; inactive = no such curve, though single readings can be large or run the other way.
Potency is the fitted concentration of half-maximal effect.

This experiment in a line: Viability qHTS for spleen associated tyrosine kinase inhibitor (SYKi) drug resistant MV4-11 cells (AID 1963824). Note: nearly all actives have a fitted effect of over 35% in size. The note with it: SYKi-resistant MV4-11 viability, CellTiter-Glo, 72 h; series mostly up to 45 µM; viability, % of control: at the top concentration. The procedure, abridged:
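CellTiter-Glo luminescence, read 10 min after reagent addition, reports viability after a 72 hr compound exposure. Cells are an MV4-11 line made resistant to SYK inhibition, seeded at 500 per well onto compound-containing plates.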
With `O=c1nc(-c2ccccn2)sc2ccccc12`, the Potency was 2.59 µM (active). Take `CC1=CC(=O)CC(C)(C)[C@H]1/C=C/C(CO)O[C@@H]1O[C@H](CO)[C@@H](O)[C@H](O)[C@H]1O` (some centres undefined): the “viability, % of control” value was 75%. Still for that read-out and setting: to `C=C(C(=O)O)[C@@H]1CC[C@@]2(C)CC[C@@H](O)C(=C)C2C1` (some centres undefined) belongs 71.6%; to `C[C@@H]1O[C@@H](O[C@@H]2CO[C@@H](O[C@H]3CC[C@@]4(C)C(CC[C@]5(C)C4CC=C4[C@@H]6CC(C)(C)CC[C@]6(C(=O)O[C@@H]6O[C@H](CO)[C@@H](O)[C@H](O)[C@H]6O)CC[C@]45C)[C@]3(C)CO)[C@H](O)[C@H]2O[C@@H]2O[C@H](CO)[C@@H](O)[C@H](O)[C@H]2O)[C@H](O)[C@H](O)[C@H]1O` (some centres undefined), 62.6% [at 9.25 µM]; to `COc1cc(O)cc(C)c1C(=O)OC1C(CO)OC(OC2C(O)C(O)C(O)C(O)C2O)C(O)C1O` (centres undefined), 63.5% [at 17.3 µM]. For the compound `CC(C)c1cc2c(c(O)c1O)[C@@]13CCCC(C)(C)C1[C@@H](O)[C@@H]2OC3=O` (some centres undefined), the Potency is 10.1 µM (active). Consider `C[C@@H]1C(=O)O[C@H](C)[C@H]1CC(=O)[C@](C)(O)[C@H]1CC[C@@]2(O)C3=CC(=O)[C@@H]4C[C@@H](O)[C@@H](O)C[C@]4(C)C3CC[C@]12C` (some centres undefined), for which the “viability, % of control” value is 104% [at 17.3 µM]. Take `COc1cc2c(cc1-c1c(C)noc1C)ncc1[nH]c(=O)n(C(C)c3ccccn3)c12` (centres undefined): the Potency was 0.366 µM (active). Still for that read-out and setting: the same measure for `CN(C)C(=O)COC(=O)c1cc(-c2ccc(C3CCNCC3)cc2)c2ccc(-c3ccc(C(F)(F)F)cc3)cc2c1`: 5.17 µM (active). As for `C=C(C)C1CCC2(C(=O)O)CCC3(C(=O)O)C(CCC4C5(C)CCC(O)C(C)(C(=O)O)C5CCC43C)C12` (centres undefined), the “viability, % of control” value was 71.1% [at 17.3 µM]. Same read-out and setting: the same measure for `CC1CC(=O)[C@]2(O)C(C(=O)OCCc3ccc(O)c(O)c3)=CO[C@@H](O[C@@H]3O[C@H](CO)[C@@H](O)[C@H](O)[C@H]3O)[C@H]12` (some centres undefined): 82.4% [at 17.3 µM]; for `CC(C)C1NC(=O)CNC(=O)C2CCCN2C(=O)C(Cc2c[nH]c3ccccc23)NC(=O)CNC(=O)C(Cc2ccc(O)cc2)NC(=O)CNC1=O` (centres undefined): 77.6% [at 17.3 µM].

As to `CC[C@@H](Nc1c(Nc2cccc(C(=O)N(C)C)c2O)c(=O)c1=O)c1ccc(C)o1`, the “viability, % of control” value was 69.7%.

`C(#Cc1nc2ncccc2nc1OCCN1CCCC1)c1ccccc1`: the Potency is 1.03 µM (active). For the compound `COC(=O)C1=COC(OC2OC(CO)C(O)C(O)C2O)C2C(C)CC(=O)C12O` (centres undefined), the “viability, % of control” value was 94.9% [at 17.3 µM].

As for `CCCC(NC(=O)/C(C#N)=C/c1cccc(Br)n1)c1ccccc1` (centres undefined), the Potency is 9.2 µM (active).

In the case of `CC(C)=CCc1cc(C(O)C2NC(=O)CNC(=O)C(Cc3c[nH]c4ccccc34)NC(=O)C3CCCN3C(=O)CNC(=O)C(C(C)C)NC(=O)CNC2=O)ccc1O` (centres undefined), the viability, % of control was 92.7% [at 9.25 µM]. Same read-out and setting: to `CC1(C)CC[C@]2(C(=O)O)CC[C@]3(C)C(=CCC4[C@@]5(C)CC[C@H](O[C@@H]6O[C@H](C(=O)O)[C@@H](O)[C@H](O[C@@H]7O[C@H](CO)[C@H](O)[C@H](O)[C@H]7O)[C@H]6O[C@@H]6O[C@H](CO)[C@@H](O)[C@H](O)[C@H]6O)C(C)(C)C5CC[C@]43C)[C@@H]2C1` (some centres undefined) belongs 75.1% [at 4.97 µM]; to `CSCC[C@H](NC(=O)[C@H](CCSC)NC(=O)CNC(=O)[C@H](Cc1ccc(O)cc1)NC(=O)[C@H](Cc1ccccc1)NC(=O)[C@H](CCCN=C(N)N)NC(=O)[C@H](CC(=O)O)NC(=O)[C@@H]1CCCN1C(=O)[C@H](CC(=O)O)NC(=O)[C@@H]1CCCN1C(=O)[C@@H]1CCCN1C(=O)[C@@H](N)CC(=O)O)C(N)=O`, 105% [at 17.3 µM]. As to `CC(C)Oc1ccc(C(=O)NC(CNC(=O)CN(C)C)Cc2ccc(-c3cn4cccc(C(C)O)c4n3)cc2)cc1Cl` (centres undefined), the Potency is 0.082 µM (active). As for `C[C@@H]1CC[C@]2(C(=O)O)CC[C@]3(C(=O)O)C(=CCC4[C@@]5(C)CC[C@H](O[C@@H]6O[C@@H](C)[C@H](O[C@@H]7O[C@H](CO)[C@@H](O)[C@H](O)[C@H]7O)[C@@H](O)[C@H]6O)C(C)(C)C5CC[C@]43C)C2[C@H]1C` (some centres undefined), the “viability, % of control” value was 96% [at 17.3 µM]. For the compound `C/C=C/[C@@H]1C=C[C@@H]2C[C@H](C)CC[C@H]2[C@]1(C)/C(O)=C1/C(=O)[C@@H](CO)N(C)C1=O`, the Potency was 16.1 µM (active).

Take `COc1cc(CCc2ccccc2)c(C(=O)O)c2c1CC(C(C)(C)O)O2` (centres undefined): the Potency was 2.27 µM (active).

As for `CC1(O)CC(O)C2C(C(=O)O)=COC(OC3OC(CO)C(O)C(O)C3OC(=O)/C=C/c3ccc(O)cc3)C21` (centres undefined), the “viability, % of control” value was 91.9% [at 17.3 µM].

As for `C=C1C(=O)OC2/C=C(\CO)CC/C=C(\C=O)CC(OC(=O)CC(C)C)C12` (centres undefined), the Potency is 2.02 µM (active). `CC(C)=CCC(O)/C(C)=C/CO[C@@H]1O[C@H](CO)[C@@H](O)[C@H](O)[C@H]1O` (some centres undefined): the “viability, % of control” value was 91.2%. Same read-out and setting: to `COC(=O)CCC(=O)OC[C@]1(C)CCC[C@@]2(C)C3CC[C@]4(C)C=CC3(CCC12)C4` (some centres undefined) belongs 80% [at 17.3 µM]; to `OC[C@H]1O[C@@H](Oc2ccccc2)[C@H](O)[C@@H](O)[C@@H]1O`, 80.2%.

Regarding `O=C(OCC1OC(Oc2ccc(O)cc2COC(=O)C2(O)C(O)CCC(=O)C2OC(=O)C2C=CCC2)C(OC(=O)C2C=CCC2)C(O)C1O)C1C=CCC1` (centres undefined), the “viability, % of control” value was 83.7% [at 17.3 µM].
